Data reported in PubChem BioAssay.
The source made the active and inactive calls.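 The calls were made as follows: active = mean duplicate potentiation above the buffer control mean plus 5 SD of buffer wells; inactive = the rest.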

These molecules were tested against Potassium voltage-gated channel subfamily KQT member 2 (Rattus norvegicus) (UniProt O88943) (assay: rat KCNQ2 channel potentiation, selectivity assay for KCNQ1 potentiator project, KCNQ2-CHO-K1 cells (AID 493009;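 also: assay conditions were tuned for KCNQ1 rather than KCNQ2 modulators; signal is max minus min fluorescence divided by baseline after thallium stimulus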)). Conditions: FluxOR thallium flux fluorescence, at 10 µM; stronger effect = higher value, scaled: buffer 0, activator control 100.
Sequence of Potassium voltage-gated channel subfamily KQT member 2 (Rattus norvegicus) (O88943 whole entry, looked up): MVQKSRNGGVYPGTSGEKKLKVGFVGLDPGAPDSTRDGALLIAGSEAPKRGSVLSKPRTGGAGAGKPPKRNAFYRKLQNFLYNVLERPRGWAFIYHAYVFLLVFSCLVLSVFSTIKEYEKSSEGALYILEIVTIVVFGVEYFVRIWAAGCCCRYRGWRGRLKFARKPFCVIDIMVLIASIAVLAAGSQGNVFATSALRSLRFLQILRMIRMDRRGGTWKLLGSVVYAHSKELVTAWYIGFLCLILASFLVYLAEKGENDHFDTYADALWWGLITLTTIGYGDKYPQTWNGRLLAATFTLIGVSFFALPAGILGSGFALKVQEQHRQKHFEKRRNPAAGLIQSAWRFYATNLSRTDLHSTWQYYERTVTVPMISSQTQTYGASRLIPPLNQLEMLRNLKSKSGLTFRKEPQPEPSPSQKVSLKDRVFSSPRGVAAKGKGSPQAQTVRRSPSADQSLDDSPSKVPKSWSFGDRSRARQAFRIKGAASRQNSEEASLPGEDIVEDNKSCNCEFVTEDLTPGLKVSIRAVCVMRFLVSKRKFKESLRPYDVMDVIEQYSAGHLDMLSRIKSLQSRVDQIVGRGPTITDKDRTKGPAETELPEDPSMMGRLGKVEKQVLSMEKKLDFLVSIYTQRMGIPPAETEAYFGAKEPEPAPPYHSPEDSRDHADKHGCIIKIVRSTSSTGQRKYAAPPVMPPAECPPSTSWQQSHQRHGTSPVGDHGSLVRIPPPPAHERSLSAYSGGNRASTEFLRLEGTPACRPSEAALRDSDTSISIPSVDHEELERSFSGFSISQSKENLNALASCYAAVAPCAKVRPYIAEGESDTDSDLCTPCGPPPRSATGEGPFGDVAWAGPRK
With `Nc1c(C(=O)Nc2ccc(F)cc2)nnn1-c1cccc(C(F)(F)F)c1` the outcome was “inactive”.
In the case of `N=C1S/C(=C\c2ccco2)C(=O)N1c1nccs1`, the potentiation is reported as 186% (active).
`CCOc1ccc(-c2c(=O)n(O)c3ccccc3[n+]2[O-])cc1` was tested, and the potentiation was 254% (active).
In the case of `O=C(Nc1nnc(-c2ccco2)o1)c1cccc(Cl)c1`, the outcome is reported as “inactive”.
`COc1cccc(C(=O)Nc2nc(-c3ccccc3)c(-c3ccccc3)o2)c1` was tested, and the potentiation was 164% (active).
For `Cc1ccc(C)c(NC(=S)N/N=C2/CCCCc3ccccc32)c1`, the potentiation was 164% (active).
For `Cc1cc(C(=O)N/N=C/c2cccs2)no1`, the outcome was “inactive”.
With `N#Cc1ccccc1NS(=O)(=O)c1cc2c3c(c1)CCC(=O)N3CCC2` the outcome was “inactive”.
With `Cc1nn(C)c(C(=O)NC(=S)Nc2ccccc2Br)c1Cl` the potentiation was 254% (active).
For `CC(C)Cc1c2c([nH]c(=S)c1C#N)CCCC2`, the potentiation was 143% (active).
`Oc1ccc(N=Nc2ccc3c(c2)OCCO3)c2ncccc12` was tested, and the potentiation was 352% (active).
In the case of `Cc1ccc(C(=O)Nc2nc3ccccc3c(=O)s2)cc1`, the potentiation is reported as 216% (active).
In the case of `CN(Cc1nccs1)C(=O)c1ccc(OC2CCN(Cc3ccccn3)CC2)cc1`, the outcome is reported as “inactive”.
With `COc1ccc(C(=O)NC(=S)NNC(=O)c2ccc3ccccc3n2)cc1` the potentiation was 160% (active).
In the case of `COc1ccc(-c2nc(=S)c3ccc4ccccc4c3[nH]2)cc1`, the potentiation is reported as 180% (active).
`Cc1[nH]c(=S)sc1Cc1ccc(F)cc1` was tested, and the potentiation was 300% (active).
For `CC(=O)c1c(C)[nH]c(C(=O)Nc2cccc(C(F)(F)F)c2)c1C`, the outcome was “inactive”.
With `CC1(C)Cc2c(sc3[nH]c(=S)n(Cc4ccccc4)c(=O)c23)CO1` the potentiation was 198% (active).
